Results taken from PubChem BioAssay (Tox21).
Values without a mark were called inactive. Inconclusive results are not listed. Where a call stands in place of a potency, no number is given. Calls of active or inactive are those of the source. Unless noted, calls follow the shape of the dose curve; as a rule, active = well fitted curve in the direction sought with a large enough effect in the repeat runs; inconclusive = weak or mixed curves; inactive = no such curve, though single readings can be large; an effect the other way counts as inactive or inconclusive.

Key:
[1] = qHTS assay to identify small molecule HDAC inhibitors (AID 1259364); also: top concentration of the series differs between compounds; nearly all actives have a fitted effect of over 45% in size
How it was run: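 Luminescence read after 30 min room-temperature HDAC-Glo incubation measures cellular class I/II HDAC activity. Compounds were applied for 2 hr at 37 C to HCT-116 wild-type cells seeded the day before.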

[2] = qHTS assay to identify small molecule HDAC inhibitors - cell viability counter screen (AID 1259365); also: series mostly up to about 92 µM; nearly all actives have a fitted effect of over 50% in size
How it was run: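 Wild-type HCT-116 cells, 1,500/well, cultured overnight, then compound-treated 2 h at 37 C. Viability measured as ATP luminescence with CellTiter-Glo after 30 min at room temperature.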

[3] = qHTS assay to identify small molecule agonists of the sonic hedgehog signaling (Shh) pathway - cell viability counter screen (AID 1259366); also: nearly all actives have a fitted effect of over 50% in size
How it was run: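 NIH/3T3-derived Gli1-Luc reporter cells, 2,000 per well, received compound after 4 h and were treated about 23 h at 37C. Viability measured in the same wells by CellTiter-Fluor fluorescence after 1 h.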

[4] = qHTS assay to identify small molecule antagonists of the sonic hedgehog signaling (Shh) pathway - cell viability counter screen (AID 1259367); also: nearly all actives have a fitted effect of over 55% in size
How it was run: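 Cytotoxicity was assessed in parallel with Shh reporter activity by measuring live-cell protease fluorescence (CellTiter-Fluor) in NIH/3T3 cells stably carrying Gli1-Luc, treated with compound under conditioned medium stimulation for 23 hr plus 1 hr reagent incubation.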

[5] = qHTS assay to identify small molecule agonists of the sonic hedgehog signaling (Shh) pathway (AID 1259368; calls by dose curve;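 also: NIH/3T3-derived 3T3Gli1-Luc cells carrying a stable Gli1-driven firefly luciferase reporter; series mostly up to about 92 µM; nearly all actives have a fitted effect of over 15% in size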)
How it was run: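 Luminescence was read after 30 min at room temperature with luciferase reagent. Before that, 3T3Gli1-Luc cells (NIH/3T3 clone, stable Gli1-Luc reporter; 2,000/well) were exposed to compounds for 24 hr at 37C, 5% CO2, compounds being added 4 hr post-plating.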

[6] = qHTS assay to identify small molecule antagonists of the sonic hedgehog signaling (Shh) pathway (AID 1259369; calls by dose curve; also: nearly all actives have a fitted effect of over 45% in size)
How it was run: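 Antagonist mode: compound added to 3T3 Gli1-Luc cells followed by conditioned-medium stimulation, 24 h at 37 C, 5% CO2. Inhibition taken as loss of Gli1-driven luciferase luminescence.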

[7] = molecular target: Estrogen receptor beta (Homo sapiens) (UniProt Q92731); experiment: qHTS assay to identify small molecule agonists of the estrogen receptor beta (ER-beta) signaling pathway (AID 1259377; active = well fitted activation curve with a large enough effect in the signal ratio in the repeat runs, not every such curve was filed as active; the % refers to the signal ratio)
How it was run: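 ER-beta-UAS-bla HEK293T cells in medium with 2% charcoal-stripped FBS were exposed to compounds for 16 h at 37C. Beta-lactamase reporter activity was read as fluorescence after 2 h with LiveBLAzer B/G FRET substrate at room temperature.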

[8] = molecular target: Estrogen receptor beta (Homo sapiens) (UniProt Q92731); experiment: qHTS assay to identify small molecule antagonists of the estrogen receptor beta (ER-beta) signaling pathway (AID 1259378; active = well fitted inhibition curve with a large enough effect in the signal ratio in the repeat runs, not every such curve was filed as active; the % refers to the signal ratio)
How it was run: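 ER-beta-UAS-bla HEK293T (GripTite) cells in 2% charcoal-stripped FBS medium were preincubated 6 hr at 37C, dosed with compound, then stimulated with 1 nM E2 (final) for 16 hr; beta-lactamase reporter read by B/G FRET fluorescence after 2 hr substrate loading.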

[9] = qHTS assay to identify small molecule agonists of the androgen receptor (AR) signaling pathway in the presence of an antagonist - cell viability counter screen (AID 1259379);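 also: MDA-kb2 human breast cancer cells carrying an MMTV luciferase reporter; series mostly up to about 92 µM; nearly all actives have a fitted effect of over 25% in size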
How it was run: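 Cytotoxicity counter-screen run in the same wells as the nilutamide-challenged (3.0 µM final) AR agonist assay in MDA-kb2 cells. Compounds tested at 15 concentrations for 16 h, 37 °C without CO2; CellTiter-Fluor fluorescence read.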

[10] = qHTS assay to identify small molecule agonists of the estrogen receptor beta (ER-beta) signaling pathway - cell viability counter screen (AID 1259380); also: nearly all actives have a fitted effect of over 30% in size
How it was run: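 Cell viability counter screen: CellTiter-Glo luminescence (30 min, room temperature) measured in the same wells as the beta-lactamase readout, after 16 hr compound exposure at 37C of ER-beta-bla HEK293T cells in 2% charcoal-stripped FBS medium.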

[11] = qHTS assay to identify small molecule antagonists of the estrogen receptor beta (ER-beta) signaling pathway - cell viability counter screen (AID 1259382); also: series mostly up to about 92 µM; nearly all actives have a fitted effect of over 55% in size
How it was run: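 Cytotoxicity was measured in the same wells by CellTiter-Glo luminescence after 30 min at room temperature. Cells were ER-beta-bla HEK293T in charcoal-stripped serum, given compound together with 1 nM E2 and incubated 16 h at 37C.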

[12] = molecular target: Estrogen receptor (Homo sapiens) (UniProt P03372); experiment: qHTS assay to identify small molecule agonists of the estrogen receptor alpha (ER-alpha) signaling pathway in the presence of an antagonist (AID 1259383; calls by dose curve; also: top concentration of the series differs between compounds; nearly all actives have a fitted effect of over 15% in size)
How it was run: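 Agonist-mode confirmation run in the presence of 10.0nM (final) ICI-182,780 antagonist. The reporter was ERE-driven luciferase in VM7Luc4E2 cells, grown in charcoal-stripped serum. Cells were exposed to 15-concentration compound series for 22hr, then ONE-Glo luminescence was read.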

[13] = molecular target: Thyrotropin receptor (Homo sapiens) (UniProt P16473); experiment: qHTS assay to identify small molecule antagonists of the thyroid stimulating hormone receptor (TSHR) signaling pathway (AID 1259385; calls by dose curve; also: nearly all actives have a fitted effect of over 20% in size)
How it was run: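 TSHR-HEK293 cells were plated and held 18 h at 37C/5% CO2, then given compound plus Ro20-1724 and stimulated with TSH at 1.5 ng/mL final. After 30 min at room temperature, cAMP was detected with cAMP-d2/anti-cAMP-cryptate (1 h) by fluorescence.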

[14] = qHTS assay to identify small molecule agonists of the estrogen receptor alpha (ER-alpha) signaling pathway in the presence of an antagonist - cell viability counter screen (AID 1259386); also: series mostly up to about 92 µM; nearly all actives have a fitted effect of over 30% in size
How it was run: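 Compounds tested at 15 concentrations for 22 h at 37C alongside 10.0nM (final) ICI-182,780 antagonist, in VM7Luc4E2 cells grown in phenol red-free, charcoal-stripped medium. Viability read by CellTiter-Fluor fluorescence after 1 h reagent incubation.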

[15] = molecular target: Progesterone receptor (Homo sapiens) (UniProt P06401); experiment: qHTS assay to identify small molecule agonists of the progesterone receptor (PR) signaling pathway (AID 1346784; calls by dose curve; also: nearly all actives have a fitted effect of over 30% in size; also: potency is read from the fitted curve at half-maximal effect)
How it was run: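 PR-UAS-bla HEK 293T cells (beta-lactamase reporter under UAS) in 2% charcoal-stripped FBS, dosed with 23 nL compound after 6 hr, incubated 16hr at 37C. LiveBLAzer B/G FRET substrate added, fluorescence read after 2 hours.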

[16] = molecular target: Progesterone receptor (Homo sapiens) (UniProt P06401); experiment: qHTS assay to identify small molecule antagonists of the progesterone receptor (PR) signaling pathway (AID 1346795; active = well fitted inhibition curve with a large enough effect in the signal ratio in the repeat runs, not every such curve was filed as active; the % refers to the signal ratio)
How it was run: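 PR-UAS-bla HEK293T cells with beta-lactamase reporter under UAS control, in 2% charcoal-stripped FBS, treated with compounds plus 1 nM promegestone (R5020, final) for 16 hr at 37C. Read-out: FRET beta-lactamase substrate fluorescence after 2 hr at room temperature.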

[17] = qHTS assay to identify small molecule antagonists of the progesterone receptor (PR) signaling pathway - cell viability counter screen (AID 1346798); also: series mostly up to about 92 µM; nearly all actives have a fitted effect of over 50% in size
How it was run: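 PR-UAS-bla HEK293T cells, 3,000/well in 2% charcoal-stripped FBS medium, dosed with compounds plus R5020 agonist and incubated 16 h at 37C. Viability then measured in the same wells by CellTiter-Glo luminescence after 30 min at RT.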

[18] = qHTS assay to identify small molecule agonists of the progesterone receptor (PR) signaling pathway - cell viability counter screen (AID 1346799; calls by dose curve; also: nearly all actives have a fitted effect of over 45% in size)
How it was run: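 Counter screen in the PR-UAS-bla HEK293T wells (2% charcoal-stripped FBS, 16 h compound exposure at 37 C) after the bla read. CellTiter-Glo added, 30 min at room temperature, luminescence read as cell viability.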

[19] = qHTS assay to identify small molecule agonists or antagonists of the thyroid stimulating hormone receptor (TSHR) signaling pathway - wild type cell line counter screen (AID 1259384; calls by dose curve)
How it was run: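 Wild-type HEK293 cells were plated 18 h at 37 C/5% CO2, pin-dosed with compound plus Ro20-1724 medium, held 30 min at room temperature, then given cAMP-d2 and anti-cAMP-cryptate; fluorescence was read after 1 h. Fifteen concentrations, triplicate.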

[20] = qHTS assay to identify small molecule antagonists of the TGF-beta/Smad signaling pathway - cell viability counter screen (AID 1346824); also: nearly all actives have a fitted effect of over 50% in size
How it was run: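 SBE-bla HEK 293T cells were plated overnight at 37 C, then given compounds in DMSO plus TGF-beta1 (added as 0.25 ng/mL solution) for 5 hr. After the bla read, CellTiter-Glo was added to the same wells and luminescence read after 30 min at room temperature.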

Chain of Estrogen receptor beta (Homo sapiens) (Q92731 whole entry, looked up): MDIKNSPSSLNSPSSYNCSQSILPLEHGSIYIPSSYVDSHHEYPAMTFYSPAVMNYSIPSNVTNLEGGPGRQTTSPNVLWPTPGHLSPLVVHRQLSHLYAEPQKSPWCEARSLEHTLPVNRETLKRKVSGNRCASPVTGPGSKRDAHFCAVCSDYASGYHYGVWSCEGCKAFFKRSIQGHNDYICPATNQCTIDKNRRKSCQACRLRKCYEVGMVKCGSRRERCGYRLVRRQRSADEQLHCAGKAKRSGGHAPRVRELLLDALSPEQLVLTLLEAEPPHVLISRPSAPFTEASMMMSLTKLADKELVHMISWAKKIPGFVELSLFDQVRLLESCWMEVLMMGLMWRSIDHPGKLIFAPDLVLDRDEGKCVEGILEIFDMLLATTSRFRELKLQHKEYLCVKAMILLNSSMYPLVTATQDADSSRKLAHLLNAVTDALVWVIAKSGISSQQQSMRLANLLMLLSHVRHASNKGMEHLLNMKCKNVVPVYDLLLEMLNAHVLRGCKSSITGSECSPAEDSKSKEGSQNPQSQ
Chain of Thyrotropin receptor (Homo sapiens) (P16473 whole entry, looked up): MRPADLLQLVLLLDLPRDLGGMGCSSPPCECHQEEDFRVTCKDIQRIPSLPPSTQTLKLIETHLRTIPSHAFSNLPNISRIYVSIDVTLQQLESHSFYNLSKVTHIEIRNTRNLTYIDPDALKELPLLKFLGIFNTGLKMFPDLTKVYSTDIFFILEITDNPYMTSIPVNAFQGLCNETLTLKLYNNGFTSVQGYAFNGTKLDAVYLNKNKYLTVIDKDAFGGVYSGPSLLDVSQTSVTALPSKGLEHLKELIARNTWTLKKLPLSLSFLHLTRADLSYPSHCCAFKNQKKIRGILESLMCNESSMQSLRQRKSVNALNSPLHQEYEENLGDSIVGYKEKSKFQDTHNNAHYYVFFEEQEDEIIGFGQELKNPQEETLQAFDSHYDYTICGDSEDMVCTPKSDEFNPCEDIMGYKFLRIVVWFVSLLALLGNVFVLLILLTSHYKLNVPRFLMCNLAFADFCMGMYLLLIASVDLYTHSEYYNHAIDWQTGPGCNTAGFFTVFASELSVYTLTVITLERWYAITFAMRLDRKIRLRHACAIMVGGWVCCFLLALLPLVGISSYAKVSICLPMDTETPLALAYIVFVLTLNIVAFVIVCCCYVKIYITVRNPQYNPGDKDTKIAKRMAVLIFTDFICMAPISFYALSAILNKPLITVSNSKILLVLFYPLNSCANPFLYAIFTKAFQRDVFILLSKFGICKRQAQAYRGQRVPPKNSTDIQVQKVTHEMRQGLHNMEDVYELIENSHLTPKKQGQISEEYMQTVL
Chain of Progesterone receptor (Homo sapiens) (P06401 whole entry, looked up): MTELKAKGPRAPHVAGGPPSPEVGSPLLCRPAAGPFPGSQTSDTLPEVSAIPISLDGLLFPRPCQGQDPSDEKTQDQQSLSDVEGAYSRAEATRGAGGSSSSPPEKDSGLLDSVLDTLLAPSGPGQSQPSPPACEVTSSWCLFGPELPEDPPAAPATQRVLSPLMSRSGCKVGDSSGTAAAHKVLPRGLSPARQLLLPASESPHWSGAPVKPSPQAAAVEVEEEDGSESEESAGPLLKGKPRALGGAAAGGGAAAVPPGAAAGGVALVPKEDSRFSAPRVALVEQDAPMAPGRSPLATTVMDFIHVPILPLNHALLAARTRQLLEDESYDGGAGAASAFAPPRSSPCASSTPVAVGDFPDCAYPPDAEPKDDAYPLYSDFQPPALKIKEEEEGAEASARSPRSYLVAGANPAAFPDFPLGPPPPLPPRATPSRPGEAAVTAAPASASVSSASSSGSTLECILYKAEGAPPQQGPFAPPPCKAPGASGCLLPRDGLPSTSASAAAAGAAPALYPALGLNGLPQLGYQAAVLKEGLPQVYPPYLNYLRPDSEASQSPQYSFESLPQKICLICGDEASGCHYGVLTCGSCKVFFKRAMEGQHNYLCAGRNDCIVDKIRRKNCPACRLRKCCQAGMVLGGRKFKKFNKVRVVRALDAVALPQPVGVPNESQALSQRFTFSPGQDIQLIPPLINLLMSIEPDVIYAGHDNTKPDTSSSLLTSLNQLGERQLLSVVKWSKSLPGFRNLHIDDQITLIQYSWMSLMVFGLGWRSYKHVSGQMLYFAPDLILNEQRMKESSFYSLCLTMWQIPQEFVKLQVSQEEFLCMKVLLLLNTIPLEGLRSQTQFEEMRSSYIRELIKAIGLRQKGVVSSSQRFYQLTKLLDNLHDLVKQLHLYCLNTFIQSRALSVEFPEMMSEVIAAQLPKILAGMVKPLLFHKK
Chain of Estrogen receptor (Homo sapiens) (P03372 whole entry, looked up): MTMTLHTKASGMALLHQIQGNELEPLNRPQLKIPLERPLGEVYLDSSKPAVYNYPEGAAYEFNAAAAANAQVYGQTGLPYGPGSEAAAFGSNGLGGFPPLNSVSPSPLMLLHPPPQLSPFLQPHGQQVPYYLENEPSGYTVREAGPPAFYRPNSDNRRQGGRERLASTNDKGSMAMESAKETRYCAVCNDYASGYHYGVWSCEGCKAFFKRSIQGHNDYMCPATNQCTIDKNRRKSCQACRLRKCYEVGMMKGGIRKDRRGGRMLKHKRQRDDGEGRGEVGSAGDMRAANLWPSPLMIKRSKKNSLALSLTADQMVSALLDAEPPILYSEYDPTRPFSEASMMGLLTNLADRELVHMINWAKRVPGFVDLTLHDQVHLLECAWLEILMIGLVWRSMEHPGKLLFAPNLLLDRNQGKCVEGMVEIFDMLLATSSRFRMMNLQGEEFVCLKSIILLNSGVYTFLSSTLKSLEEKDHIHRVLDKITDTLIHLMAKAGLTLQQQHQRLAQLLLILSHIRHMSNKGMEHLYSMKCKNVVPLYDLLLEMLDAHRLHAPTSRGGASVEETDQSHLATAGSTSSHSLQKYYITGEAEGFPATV

| SMILES | Potency [1] | outcome [2] | Potency [3] | Potency [4] | outcome [5] | Potency [6] | Potency [7] | outcome [8] | Potency [9] | outcome [10] | outcome [11] | outcome [12] | outcome [13] | Potency [14] | Potency [15] | Potency [16] | Potency [17] | Potency [18] | outcome [19] | outcome [20] |
| --- | --- | --- | --- | --- | --- | --- | --- | --- | --- | --- | --- | --- | --- | --- | --- | --- | --- | --- | --- | --- |
| CCCCOC(=O)C(C)OC(=O)CCC (stereo not drawn) | inactive | inactive | inactive | inactive | inactive | inactive | inactive | inactive | inactive | inactive | inactive | inactive | inactive | inactive | inactive | inactive | inactive | inactive |  |  |
| CC(C)COC(=O)CC(C(=O)OCC(C)C)S(=O)(=O)O (stereo not drawn) | inactive | inactive | inactive | inactive | inactive | inactive | inactive | inactive | inactive | inactive | inactive | inactive |  | inactive | inactive | inactive | inactive | inactive |  |  |
| N#CCCOCCOCCC#N | inactive | inactive | inactive | inactive | inactive | inactive | inactive | inactive | inactive | inactive | inactive | inactive | inactive | inactive |  | inactive | inactive | inactive | inactive | inactive |
| O=C(O)c1ccc(OCCN2CCCCC2)cc1 | inactive | inactive | inactive | inactive | inactive | inactive | inactive | inactive | inactive | inactive | inactive | inactive | inactive | inactive | inactive | inactive | inactive | inactive |  | inactive |
| CCOC(=O)C(C)(C)C | inactive | inactive | inactive | inactive | inactive | inactive | inactive | inactive | inactive | inactive | inactive | inactive | inactive | inactive | 12.3 µM (active) | inactive | inactive | inactive | inactive |  |
| CC(C)CCO | inactive | inactive | inactive | inactive | inactive | inactive | inactive | inactive | inactive | inactive | inactive | inactive | inactive | inactive | inactive | inactive | inactive | inactive | inactive | inactive |
| Nc1ccc(S(=O)(=O)NC(=O)c2ccccc2)cc1 | inactive | inactive | inactive | inactive | inactive | inactive | inactive | inactive | inactive | inactive | inactive | inactive | inactive | inactive |  | inactive |  | inactive | inactive | inactive |
| C=CCOCC(O)CCl (stereo not drawn) | inactive | inactive | inactive | inactive | inactive | inactive | inactive | inactive | inactive | inactive | inactive | inactive |  | inactive | inactive | inactive | inactive | inactive |  | inactive |
| CCCCCCCCCCCCOC(C)=O | inactive | inactive | inactive | inactive | inactive | inactive | inactive | inactive | inactive | inactive | inactive | inactive | inactive | inactive | inactive | inactive | inactive | inactive | inactive |  |
| CCCCCC(=O)OCC | inactive | inactive | inactive | inactive | inactive | inactive | inactive | inactive | inactive | inactive | inactive | inactive | inactive | inactive | inactive | inactive | inactive | inactive | inactive | inactive |
| CC(=O)OC(C(=O)c1ccccc1)c1ccccc1 (stereo not drawn) | inactive | inactive | inactive | inactive | inactive | inactive | inactive | inactive | inactive | inactive | inactive | inactive | inactive | inactive | inactive | inactive | inactive | inactive | inactive | inactive |
| Nc1ccnc(=O)[nH]1 | inactive | inactive | inactive | inactive | inactive | inactive | inactive | inactive | inactive | inactive | inactive | inactive | inactive | inactive | inactive | inactive | inactive | inactive | inactive |  |
| C=CCOC(=O)c1ccc(C(=O)OCC=C)c(C(=O)OCC=C)c1 | inactive | inactive | inactive | inactive | inactive | inactive | inactive | inactive | inactive | inactive | inactive | inactive |  | inactive | inactive |  | inactive | inactive | inactive | inactive |
| F[Si-2](F)(F)(F)(F)F | inactive | inactive | inactive | inactive | inactive | inactive | inactive | inactive | inactive | inactive | inactive | inactive | inactive | inactive | inactive | inactive | inactive | inactive | inactive | inactive |
| CC(C)(C)c1ccc(C=O)cc1 | inactive | inactive | inactive | inactive | inactive | inactive | inactive | inactive | inactive | inactive | inactive | inactive | inactive | inactive | inactive | inactive | inactive | inactive |  | inactive |
